# About 410 targets per protein were measured; listed, in parts, are those with the strongest signals and a random draw of the rest.
# What was measured:
# Experiment in all cases: glycan array binding signal (z-score within array); higher = stronger binding
# Conditions in all cases: glycan notation: IUPAC condensed, linker removed
# [1] = molecular target: Fuc(a1-2)Gal(b1-3)GalNAc(a1-3)[Fuc(a1-2)]Gal(b1-4)GlcNAc
# Summary of the method: (§1)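 From the Consortium for Functional Glycomics database, 3228 arrays were curated, keeping only those whose protein sequence was available. Binding is given as a within-array Z-score averaged across arrays sharing a protein sequence and across linkers. Negative Z-scores can be read as non-binding.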
# [2] = molecular target: Fuc(a1-2)Gal(b1-3)GlcNAc(b1-2)Man(a1-3)[Fuc(a1-2)Gal(b1-3)GlcNAc(b1-2)Man(a1-6)]Man(b1-4)GlcNAc(b1-4)GlcNAc
# Summary of the method: as §1
# [3] = molecular target: Fuc(a1-2)Gal(b1-3)GlcNAc6S
# Summary of the method: as §1
# [4] = molecular target: Fuc(a1-2)Gal(b1-3)[Fuc(a1-4)]GlcNAc
# Summary of the method: as §1
# [5] = molecular target: Fuc(a1-2)Gal(b1-3)[Fuc(a1-4)]GlcNAc(b1-3)[Gal(b1-4)GlcNAc(b1-6)]Gal(b1-4)Glc
# Summary of the method: as §1
# [6] = molecular target: Fuc(a1-2)[Gal(a1-4)]Gal(b1-4)GlcNAc
# Summary of the method: as §1
# [7] = molecular target: Fuc(a1-2)[GalNAc(a1-3)]Gal(b1-3)GalNAc(a1-3)[Fuc(a1-2)]Gal(b1-4)GlcNAc
# Summary of the method: as §1
# [8] = molecular target: Fuc(a1-3)[Gal(b1-4)]GlcNAc(b1-2)Man
# Summary of the method: as §1
# [9] = molecular target: Fuc(a1-3)[Gal(b1-4)]GlcNAc(b1-6)GalNAc
# Summary of the method: as §1
# [10] = molecular target: Gal(a1-4)Gal(b1-4)GlcNAc(b1-2)Man(a1-3)[Gal(a1-4)Gal(b1-4)GlcNAc(b1-2)Man(a1-6)]Man(b1-4)GlcNAc(b1-4)GlcNAc
# Summary of the method: as §1
# [11] = molecular target: Gal(a1-4)Gal(b1-4)GlcNAc(b1-3)Gal(b1-4)Glc
# Summary of the method: as §1
# [12] = molecular target: Gal(b1-3)Gal
# Summary of the method: as §1
# [13] = molecular target: Gal(b1-3)Gal(b1-4)GlcNAc
# Summary of the method: as §1
# [14] = molecular target: Gal(b1-3)GalNAc(b1-3)Gal
# Summary of the method: as §1
# [15] = molecular target: Gal(b1-3)GlcNAc
# Summary of the method: as §1
# [16] = molecular target: Gal(b1-3)[Neu5Ac(a2-6)]GlcNAc(b1-4)Gal(b1-4)Glc
# Summary of the method: as §1
# [17] = molecular target: Gal(b1-4)GlcNAc(b1-2)[Gal(b1-4)GlcNAc(b1-4)]Man(a1-3)[Gal(b1-4)GlcNAc(b1-2)Man(a1-6)]Man(b1-4)GlcNAc(b1-4)GlcNAc
# Summary of the method: as §1
# [18] = molecular target: Gal(b1-4)GlcNAc(b1-3)Gal(b1-4)GlcNAc(b1-2)Man(a1-3)[Gal(b1-4)GlcNAc(b1-3)Gal(b1-4)GlcNAc(b1-2)Man(a1-6)]Man(b1-4)GlcNAc(b1-4)[Fuc(a1-6)]GlcNAc
# Summary of the method: as §1
# [19] = molecular target: Gal(b1-4)GlcNAc(b1-3)Gal(b1-4)GlcNAc(b1-3)Gal(b1-4)GlcNAc(b1-2)[Gal(b1-4)GlcNAc(b1-3)Gal(b1-4)GlcNAc(b1-3)Gal(b1-4)GlcNAc(b1-6)]Man(a1-6)[Gal(b1-4)GlcNAc(b1-3)Gal(b1-4)GlcNAc(b1-3)Gal(b1-4)GlcNAc(b1-2)Man(a1-3)]Man(b1-4)GlcNAc(b1-4)[Fuc(a1-6)]GlcNAc
# Summary of the method: as §1
# [20] = molecular target: Gal(b1-4)GlcNAc(b1-3)Gal(b1-4)GlcNAc(b1-3)Gal(b1-4)GlcNAc(b1-3)Gal(b1-4)GlcNAc(b1-3)Gal(b1-4)GlcNAc(b1-2)[Gal(b1-4)GlcNAc(b1-3)Gal(b1-4)GlcNAc(b1-3)Gal(b1-4)GlcNAc(b1-3)Gal(b1-4)GlcNAc(b1-3)Gal(b1-4)GlcNAc(b1-6)]Man(a1-6)[Gal(b1-4)GlcNAc(b1-3)Gal(b1-4)GlcNAc(b1-3)Gal(b1-4)GlcNAc(b1-3)Gal(b1-4)GlcNAc(b1-3)Gal(b1-4)GlcNAc(b1-2)Man(a1-3)]Man(b1-4)GlcNAc(b1-4)[Fuc(a1-6)]GlcNAc
# Summary of the method: as §1
# [21] = molecular target: Gal(b1-4)GlcNAc(b1-3)Gal(b1-4)GlcNAc(b1-3)[Gal(b1-4)GlcNAc(b1-3)Gal(b1-4)GlcNAc(b1-6)]GalNAc
# Summary of the method: as §1
# [22] = molecular target: Gal3S(b1-3)GlcNAc
# Summary of the method: as §1
# [23] = molecular target: Gal3S(b1-4)[Fuc(a1-3)]GlcNAc6S
# Summary of the method: as §1
# [24] = molecular target: Gal3S6S(b1-4)GlcNAc6S
# Summary of the method: as §1
# [25] = molecular target: Gal4S6S(b1-4)GlcNAc
# Summary of the method: as §1
# [26] = molecular target: GalNAc(b1-3)GalNAc
# Summary of the method: as §1
# [27] = molecular target: GalNAc(b1-6)GalNAc
# Summary of the method: as §1
# [28] = molecular target: GalNAc3S(b1-4)[Fuc(a1-3)]GlcNAc
# Summary of the method: as §1
# [29] = molecular target: Glc(b1-6)Glc
# Summary of the method: as §1
# [30] = molecular target: GlcNAc(a1-4)Gal(b1-4)GlcNAc(b1-3)Gal(b1-4)[Fuc(a1-3)]GlcNAc(b1-3)Gal(b1-4)[Fuc(a1-3)]GlcNAc
# Summary of the method: as §1
# [31] = molecular target: GlcNAc(b1-2)Gal(b1-3)GalNAc
# Summary of the method: as §1
# [32] = molecular target: GlcNAc(b1-3)Fuc
# Summary of the method: as §1
# [33] = molecular target: GlcNAc(b1-3)Gal(b1-4)GlcNAc(b1-2)Man(a1-3)[GlcNAc(b1-3)Gal(b1-4)GlcNAc(b1-2)Man(a1-6)]Man(b1-4)GlcNAc(b1-4)[Fuc(a1-6)]GlcNAc
# Summary of the method: as §1
# [34] = molecular target: GlcNAc(b1-3)[GlcNAc(b1-6)]Gal(b1-4)GlcNAc
# Summary of the method: as §1
# [35] = molecular target: GlcNAc(b1-4)GlcNAc(b1-4)GlcNAc(b1-4)GlcNAc(b1-4)GlcNAc
# Summary of the method: as §1
# [36] = molecular target: Man(a1-2)Man(a1-3)[Man(a1-6)]Man(a1-6)[Man(a1-2)Man(a1-3)]Man(b1-4)GlcNAc(b1-4)GlcNAc
# Summary of the method: as §1
# [37] = molecular target: Man(a1-3)[Man(a1-6)]Man(a1-6)[Man(a1-3)]Man(b1-4)GlcNAc(b1-4)GlcNAc
# Summary of the method: as §1
# [38] = molecular target: Neu5Ac(a2-3)Gal(b1-3)GalNAc(b1-4)[Neu5Ac(a2-3)]Gal(b1-4)Glc
# Summary of the method: as §1
# [39] = molecular target: Neu5Ac(a2-3)Gal(b1-3)GlcNAc(b1-2)Man
# Summary of the method: as §1
# [40] = molecular target: Neu5Ac(a2-3)Gal(b1-3)GlcNAc(b1-3)Gal(b1-4)GlcNAc
# Summary of the method: as §1
# [41] = molecular target: Neu5Ac(a2-3)Gal(b1-3)[GlcNAc(b1-6)]GalNAc
# Summary of the method: as §1
# [42] = molecular target: Neu5Ac(a2-3)Gal(b1-3)]Neu5Ac(a2-3)Gal(b1-4)]GlcNAc
# Summary of the method: as §1
# [43] = molecular target: Neu5Ac(a2-3)Gal(b1-4)GlcNAc(b1-2)Man(a1-3)[Neu5Ac(a2-3)Gal(b1-4)GlcNAc(b1-2)Man(a1-6)]Man(b1-4)GlcNAc(b1-4)[Fuc(a1-6)]GlcNAc
# Summary of the method: as §1
# [44] = molecular target: Neu5Ac(a2-3)Gal(b1-4)GlcNAc(b1-3)Gal(b1-4)GlcNAc
# Summary of the method: as §1
# [45] = molecular target: Neu5Ac(a2-3)Gal(b1-4)GlcNAc6S
# Summary of the method: as §1
# [46] = molecular target: Neu5Ac(a2-3)Gal(b1-4)[Fuc(a1-3)]GlcNAc(b1-2)Man
# Summary of the method: as §1
# [47] = molecular target: Neu5Ac(a2-6)Gal(b1-4)GlcNAc(b1-2)Man(a1-6)[Man(a1-3)]Man(b1-4)GlcNAc(b1-4)GlcNAc
# Summary of the method: as §1
# [48] = molecular target: Neu5Ac(a2-6)Gal(b1-4)GlcNAc(b1-3)Gal(b1-4)GlcNAc(b1-3)Gal(b1-4)GlcNAc(b1-2)Man(a1-3)[Neu5Ac(a2-6)Gal(b1-4)GlcNAc(b1-3)Gal(b1-4)GlcNAc(b1-3)Gal(b1-4)GlcNAc(b1-2)Man(a1-6)]GalNAc
# Summary of the method: as §1
# [49] = molecular target: Neu5Ac(a2-6)Gal(b1-4)GlcNAc(b1-3)Gal(b1-4)GlcNAc(b1-3)GalNAc
# Summary of the method: as §1
# [50] = molecular target: Neu5Ac(a2-6)Gal(b1-4)GlcNAc(b1-3)Gal(b1-4)GlcNAc(b1-3)[Neu5Ac(a2-6)Gal(b1-4)GlcNAc(b1-3)Gal(b1-4)GlcNAc(b1-6)]GalNAc
# Summary of the method: as §1
# [51] = molecular target: Neu5Ac(a2-6)Gal(b1-4)GlcNAc(b1-6)[Gal(b1-3)GlcNAc(b1-3)]Gal(b1-4)Glc
# Summary of the method: as §1
# [52] = molecular target: Neu5Ac(a2-6)GalNAc(b1-4)GlcNAc6S
# Summary of the method: as §1
# [53] = molecular target: Neu5Ac(a2-8)Neu5Gc(a2-3)Gal(b1-4)GlcNAc
# Summary of the method: as §1
# [54] = molecular target: Neu5Gc(a2-3)Gal(b1-4)GlcNAc(b1-3)Gal(b1-4)GlcNAc(b1-2)Man(a1-3)[Neu5Gc(a2-3)Gal(b1-4)GlcNAc(b1-3)Gal(b1-4)GlcNAc(b1-2)Man(a1-6)]Man(b1-4)GlcNAc(b1-4)GlcNAc
# Summary of the method: as §1
binder,measurement,setting,value
SJCP1531 (Schistosoma japonicum) (protein) MFKVRIINLVNISTVLLLINLLQTKSQVNVEQLVTVLEVNIKAQLKNKTTEVLVEWNPLYQDNSMPEYRKLLDETCKLFLPFVNEKVPPSTYGGECTNANFSEAPQDGSYSRVNAELRLIYKYSDNPQIQTDRLQDDLNDREEFITSESSFVAYNPKFTVKIEKLFIPISESQTTPPPTTAKNDASKKDDDDNGGEDSKAPIDTFAMTASGNKGKKDDDDNGGEDSKAPIDTFAMTASGSKDERSTWTIIGIITLVVLIFVVIGGGITVFVKRC,glycan array binding signal (z-score),[1],-0.571
same,glycan array binding signal (z-score),[2],-0.207
same,glycan array binding signal (z-score),[3],-0.955
same,glycan array binding signal (z-score),[4],0.144
same,glycan array binding signal (z-score),[5],0.498
same,glycan array binding signal (z-score),[6],0.12
same,glycan array binding signal (z-score),[7],-0.433
same,glycan array binding signal (z-score),[8],0.026
same,glycan array binding signal (z-score),[9],1.34
same,glycan array binding signal (z-score),[10],2.24
same,glycan array binding signal (z-score),[11],1.03
same,glycan array binding signal (z-score),[12],3.29
same,glycan array binding signal (z-score),[13],0.064
same,glycan array binding signal (z-score),[14],-0.062
same,glycan array binding signal (z-score),[15],0.101
same,glycan array binding signal (z-score),[16],-1.38
same,glycan array binding signal (z-score),[17],0.725
same,glycan array binding signal (z-score),[18],2.21
same,glycan array binding signal (z-score),[19],2.79
same,glycan array binding signal (z-score),[20],2.63
same,glycan array binding signal (z-score),[21],2.8
same,glycan array binding signal (z-score),[22],0.215
same,glycan array binding signal (z-score),[23],1.28
same,glycan array binding signal (z-score),[24],3.17
same,glycan array binding signal (z-score),[25],-0.722
same,glycan array binding signal (z-score),[26],0.218
same,glycan array binding signal (z-score),[27],2.81
same,glycan array binding signal (z-score),[28],-1.15
same,glycan array binding signal (z-score),[29],-0.797
same,glycan array binding signal (z-score),[30],2.8
same,glycan array binding signal (z-score),[31],-1.08
same,glycan array binding signal (z-score),[32],-0.112
same,glycan array binding signal (z-score),[33],-0.143
same,glycan array binding signal (z-score),[34],0.523
same,glycan array binding signal (z-score),[35],-0.099
same,glycan array binding signal (z-score),[36],-1.4
same,glycan array binding signal (z-score),[37],-0.243
same,glycan array binding signal (z-score),[38],-1.32
same,glycan array binding signal (z-score),[39],-0.604
same,glycan array binding signal (z-score),[40],-0.438
same,glycan array binding signal (z-score),[41],0.205
same,glycan array binding signal (z-score),[42],-0.188
same,glycan array binding signal (z-score),[43],-1.15
same,glycan array binding signal (z-score),[44],2.53
same,glycan array binding signal (z-score),[45],0.004
same,glycan array binding signal (z-score),[46],-0.84
same,glycan array binding signal (z-score),[47],-1.2
same,glycan array binding signal (z-score),[48],3.3
same,glycan array binding signal (z-score),[49],2.87
same,glycan array binding signal (z-score),[50],3
same,glycan array binding signal (z-score),[51],0.485
same,glycan array binding signal (z-score),[52],0.413
same,glycan array binding signal (z-score),[53],-1.65
same,glycan array binding signal (z-score),[54],0.86

# From the supplement of paper PMC8728848
